Laboratory results taken from the supplement of paper PMC10849652.
Of roughly 7,900 targets only a part is listed; those with a hit were picked by preference. About 0.6% of all pairs of compound and target were hits.

How the values were obtained:
Assay in all cases: log2 fold change, soluble protein after heating vs DMSO (PISA); higher = thermal stabilisation; K562 cells, 10 uM, 30 min; active = over 0.2 and 3.5 SD of the protein, either way, in both replicates (recomputed)
[1] = compound: CC[C@@H]1C(=O)N(C)c2cnc(Nc3ccc(C(=O)NC4CCN(C)CC4)cc3OC)nc2N1C1CCCC1
Method in brief: (§1)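 Soluble protein was quantified by TMTpro 16plex LC-MS/MS after channel sums were equalised. It was obtained as the supernatant after 21,000xg for 90 min from pooled aliquots of K562 cells (2×10^6 cells/mL, 10 μM compound, 30 min) heated for 3 min across 48°C-58°C and extracted in PBS with 0.5% NP-40 at 4°C. Thermal stability values are relative to control samples and come from duplicates. They are given as log2 fold changes.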

[2] = compound: CC[C@@H]1C(=O)N(C)c2cnc(Nc3ccc(C(=O)N[C@H]4CC[C@H](N5CCN(CC6CC6)CC5)CC4)cc3OC)nc2N1C(C)C [volasertib]
Method in brief: as §1

[3] = compound: CC[C@H](C)N1C=C(C2=C(C=C(C=C21)C3=CN=C(C=C3)N4CCNCC4)C(=O)NCC5=C(C=C(NC5=O)C)C)C
Method in brief: as §1

[4] = compound: CC[C@H](C)[C@@H](C(=O)N[C@@H]([C@@H](C)O)C(=O)N[C@@H](CC(C)C)C(=O)[C@]1(CO1)C)NC(=O)[C@H]([C@@H](C)CC)N(C)C(=O)C [epoxomicin]
Method in brief: as §1

[5] = compound: CCn1c(C(=O)N(C2CC2)C2CC2)cc2c3c(ncn3C)c(Nc3cc(C)n(C)n3)nc21
Method in brief: as §1

[6] = compound: CCn1cc(-c2ccnc3[nH]c(-c4cccc(CN(C)C)c4)cc23)c(-c2ccc(NC(=O)N(C)C)cc2)n1
Method in brief: as §1

[7] = compound: CN(C)CC(=O)Nc1ccc2[nH]c(=O)c3ccccc3c2c1
Method in brief: as §1

[8] = compound: CN(CCOC1=CC=C(C=C1)C[C@H]2C(=O)NC(=O)S2)C3=CC=CC=N3 (racemic) [rosiglitazone]
Method in brief: as §1

[9] = compound: CN1C2=C(C3=C1C(=O)N(N=C3)CC4=CC(=CC=C4)N)SC(=C2)S(=O)C
Method in brief: as §1

[10] = compound: CN1CCC(CNc2ccc3ncc(-c4cccc(OC(F)(F)F)c4)n3n2)CC1
Method in brief: as §1

[11] = compound: CN1CCN(CCOc2cc(OC3CCOCC3)c3c(Nc4c(Cl)ccc5c4OCO5)ncnc3c2)CC1 [saracatinib]
Method in brief: as §1

[12] = compound: CN1CCN(c2nc(C3=C(c4c[nH]c5ccccc45)C(=O)NC3=O)c3ccccc3n2)CC1 [sotrastaurin]
Method in brief: as §1

[13] = compound: CN1CC[C@H](c2c(O)cc(O)c3c(=O)cc(-c4ccccc4Cl)oc23)[C@H](O)C1 [alvocidib]
Method in brief: as §1

[14] = compound: CN1CCc2c(c3ccccc3n2Cc2ccc(C(=O)NO)cc2)C1 [Tubastatin A]
Method in brief: as §1

[15] = compound: CNC(=O)C1=CC=CC=C1NC2=NC(=NC=C2Cl)NC3=C(C=C(C=C3)N4CCOCC4)OC
Method in brief: as §1

[16] = compound: CNC(=O)c1ccc(Nc2ncc(C(F)(F)F)c(NCc3nccnc3N(C)S(C)(=O)=O)n2)cc1 [defactinib]
Method in brief: as §1

[17] = compound: CNCc1ccc(-c2[nH]c3cc(F)cc4c3c2CCNC4=O)cc1 [rucaparib]
Method in brief: as §1

[18] = compound: CNc1nc(-c2ccc3c(N)n[nH]c3c2)cc(N2C[C@@H](C(=O)NC3CCCCC3)CC[C@H]2C)n1
Method in brief: as §1

[19] = compound: COC(=O)N[C@@H](C)CNc1nccc(-c2cn(C(C)C)nc2-c2cc(Cl)cc(NS(C)(=O)=O)c2F)n1 [encorafenib]
Method in brief: as §1

[20] = compound: COC(=O)[C@H](CCSC)NC(=O)C1=C(C=C(C=C1)NC[C@H](CS)N)C2=CC=CC=C2
Method in brief: as §1

Measured: log2 fold change

HPCAL1 (UniProt P37235)
inactive: [1] -0.076 | [2] -0.065 | [3] -0.028 | [4] 0.048 | [5] 0.003 | [6] 0.039 | [7] 0.019 | [8] 0.005 | [9] -0.029 | [10] -0.032 | [11] 0.011 | [12] 0.017 | [13] -0.004 | [14] -0.085 | [15] 0.048 | [16] -0.008 | [17] 0.013 | [18] -0.107 | [19] -0.014 | [20] -0.025

HSPA8 (UniProt E9PN89)
inactive: [1] 0.167 | [2] 0.114 | [3] -0.205 | [4] -0.278 | [5] -0.127 | [6] 0.178 | [7] -0.139 | [8] 0.049 | [10] -0.154 | [12] 0.105 | [13] 0.281 | [14] -0.018 | [15] -0.057 | [16] 0.044 | [17] 0.101 | [19] 0.023 | [20] -0.036

GEMIN5 (UniProt Q8TEQ6)
UniProt Q8TEQ6, sequence (Q8TEQ6 whole entry, looked up): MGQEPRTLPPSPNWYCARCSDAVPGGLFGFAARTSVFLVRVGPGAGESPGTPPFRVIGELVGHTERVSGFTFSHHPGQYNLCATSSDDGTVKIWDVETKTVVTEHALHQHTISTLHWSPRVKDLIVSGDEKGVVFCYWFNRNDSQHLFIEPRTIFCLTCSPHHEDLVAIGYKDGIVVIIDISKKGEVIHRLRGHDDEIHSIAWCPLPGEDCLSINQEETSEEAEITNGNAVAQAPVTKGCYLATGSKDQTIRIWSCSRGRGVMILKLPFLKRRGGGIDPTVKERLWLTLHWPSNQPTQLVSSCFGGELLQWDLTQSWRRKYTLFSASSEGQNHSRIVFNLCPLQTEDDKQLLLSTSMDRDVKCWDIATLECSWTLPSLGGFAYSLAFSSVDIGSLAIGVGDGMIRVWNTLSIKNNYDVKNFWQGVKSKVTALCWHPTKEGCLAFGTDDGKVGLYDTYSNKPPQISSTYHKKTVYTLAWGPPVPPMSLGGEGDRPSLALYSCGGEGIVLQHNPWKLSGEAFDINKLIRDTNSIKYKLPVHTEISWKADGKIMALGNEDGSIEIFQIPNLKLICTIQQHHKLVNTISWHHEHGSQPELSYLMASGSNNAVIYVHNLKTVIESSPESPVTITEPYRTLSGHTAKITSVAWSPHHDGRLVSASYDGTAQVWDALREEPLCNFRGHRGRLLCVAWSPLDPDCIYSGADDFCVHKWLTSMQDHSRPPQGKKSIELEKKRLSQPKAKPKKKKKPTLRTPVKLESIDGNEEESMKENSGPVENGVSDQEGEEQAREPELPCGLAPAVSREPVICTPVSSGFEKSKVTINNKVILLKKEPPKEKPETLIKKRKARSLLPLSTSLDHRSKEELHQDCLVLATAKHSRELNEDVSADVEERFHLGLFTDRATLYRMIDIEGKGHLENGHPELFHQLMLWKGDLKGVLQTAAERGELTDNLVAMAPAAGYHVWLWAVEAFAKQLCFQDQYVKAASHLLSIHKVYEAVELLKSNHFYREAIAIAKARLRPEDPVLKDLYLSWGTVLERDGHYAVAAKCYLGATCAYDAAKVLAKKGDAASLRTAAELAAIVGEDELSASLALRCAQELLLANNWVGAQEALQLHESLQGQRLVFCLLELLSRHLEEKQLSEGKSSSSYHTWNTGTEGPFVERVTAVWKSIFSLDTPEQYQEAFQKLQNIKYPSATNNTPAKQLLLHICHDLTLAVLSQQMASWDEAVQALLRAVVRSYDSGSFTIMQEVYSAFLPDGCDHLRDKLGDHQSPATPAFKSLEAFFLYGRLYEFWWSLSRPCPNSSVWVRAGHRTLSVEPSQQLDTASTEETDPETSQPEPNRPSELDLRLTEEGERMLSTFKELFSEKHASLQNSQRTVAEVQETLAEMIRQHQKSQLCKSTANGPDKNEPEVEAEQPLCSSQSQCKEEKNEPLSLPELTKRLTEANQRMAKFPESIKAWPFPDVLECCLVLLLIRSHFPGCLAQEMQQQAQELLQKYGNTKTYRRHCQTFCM
inactive: [1] -0.122 | [3] 0.034 | [4] -0.014 | [5] -0.007 | [6] 0.042 | [7] 0.015 | [8] 0.046 | [9] 0.019 | [10] -0.094 | [11] -0.014 | [12] -0.035 | [13] -0.192 | [14] -0.053 | [15] -0.02 | [17] 0.026 | [18] 0.025 | [19] 0.061 | [20] -0.019
active: [2] -0.438 | [16] -0.216

FYB1 isoform 3 (UniProt O15117)
UniProt O15117, sequence (O15117 whole entry, looked up): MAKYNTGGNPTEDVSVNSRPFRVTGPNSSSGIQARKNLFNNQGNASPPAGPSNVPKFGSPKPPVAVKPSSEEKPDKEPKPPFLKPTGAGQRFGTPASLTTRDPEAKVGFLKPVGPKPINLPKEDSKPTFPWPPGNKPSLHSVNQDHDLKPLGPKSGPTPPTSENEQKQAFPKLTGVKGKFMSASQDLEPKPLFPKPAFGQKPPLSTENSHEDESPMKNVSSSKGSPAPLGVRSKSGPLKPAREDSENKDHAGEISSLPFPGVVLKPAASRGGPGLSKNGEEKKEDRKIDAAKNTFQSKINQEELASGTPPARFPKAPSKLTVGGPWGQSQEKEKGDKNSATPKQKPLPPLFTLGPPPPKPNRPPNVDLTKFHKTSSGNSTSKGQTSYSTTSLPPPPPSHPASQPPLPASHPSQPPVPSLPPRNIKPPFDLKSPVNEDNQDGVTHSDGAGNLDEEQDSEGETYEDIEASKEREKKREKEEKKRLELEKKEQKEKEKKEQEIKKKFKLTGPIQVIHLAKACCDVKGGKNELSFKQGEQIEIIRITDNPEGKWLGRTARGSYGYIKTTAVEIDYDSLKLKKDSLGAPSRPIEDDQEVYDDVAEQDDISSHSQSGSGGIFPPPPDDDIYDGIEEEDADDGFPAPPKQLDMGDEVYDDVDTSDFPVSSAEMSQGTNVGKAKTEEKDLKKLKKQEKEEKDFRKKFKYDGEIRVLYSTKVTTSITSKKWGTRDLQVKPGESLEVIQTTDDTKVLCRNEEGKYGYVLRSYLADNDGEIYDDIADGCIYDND
inactive: [1] -0.018 | [2] -0.201 | [3] 0.263 | [4] 0.052 | [5] -0.057 | [6] -0.008 | [7] 0.019 | [8] 0.115 | [9] -0.068 | [10] -0.246 | [11] 0.007 | [12] -0.101 | [14] -0.018 | [15] 0 | [16] -0.112 | [17] 0.028 | [18] -0.076 | [19] 0.074 | [20] -0.01

GBA2 (UniProt Q9HCG7)
inactive: [1] 0 | [3] -0.082 | [4] -0.062 | [5] -0.075 | [7] 0.027 | [8] -0.07 | [9] -0.085 | [11] -0.046 | [12] -0.026 | [13] -0.063 | [14] -0.03 | [15] -0.012 | [16] -0.07 | [17] -0.266 | [18] 0.11 | [19] 0.084 | [20] 0.071
active: [2] 0.308

GCSH (UniProt P23434)
UniProt P23434, sequence (P23434 whole entry, looked up): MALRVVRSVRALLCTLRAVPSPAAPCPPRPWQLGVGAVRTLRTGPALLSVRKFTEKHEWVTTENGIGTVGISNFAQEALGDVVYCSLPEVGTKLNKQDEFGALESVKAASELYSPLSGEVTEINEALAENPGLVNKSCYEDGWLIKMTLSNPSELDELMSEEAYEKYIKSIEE
inactive: [1] 0.055 | [2] 0.065 | [3] -0.078 | [4] 0.005 | [5] 0.05 | [6] 0.023 | [7] 0.028 | [8] 0.053 | [9] 0.012 | [11] -0.024 | [12] 0.057 | [13] 0.009 | [14] -0.017 | [15] 0.021 | [16] -0.01 | [17] -0.012 | [18] -0.004 | [19] -0.028 | [20] -0.008
active: [10] -0.338

IDH3A isoform 2 (UniProt P50213)
UniProt P50213, sequence (P50213 whole entry, looked up): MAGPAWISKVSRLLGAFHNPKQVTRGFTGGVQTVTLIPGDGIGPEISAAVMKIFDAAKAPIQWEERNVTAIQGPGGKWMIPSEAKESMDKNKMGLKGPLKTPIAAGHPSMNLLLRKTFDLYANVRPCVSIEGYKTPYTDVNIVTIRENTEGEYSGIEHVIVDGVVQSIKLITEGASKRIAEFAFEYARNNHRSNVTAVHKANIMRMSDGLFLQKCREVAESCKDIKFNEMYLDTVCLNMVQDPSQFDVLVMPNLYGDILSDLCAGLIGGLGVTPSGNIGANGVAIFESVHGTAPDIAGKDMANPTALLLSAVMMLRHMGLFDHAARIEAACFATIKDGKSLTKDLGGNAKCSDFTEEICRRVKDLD
inactive: [3] -0.056 | [5] -0.14 | [8] 0.003 | [13] -0.206 | [14] 0.138 | [15] -0.117

GOLGA8R (UniProt I6L899)
UniProt I6L899, sequence (I6L899 whole entry, looked up): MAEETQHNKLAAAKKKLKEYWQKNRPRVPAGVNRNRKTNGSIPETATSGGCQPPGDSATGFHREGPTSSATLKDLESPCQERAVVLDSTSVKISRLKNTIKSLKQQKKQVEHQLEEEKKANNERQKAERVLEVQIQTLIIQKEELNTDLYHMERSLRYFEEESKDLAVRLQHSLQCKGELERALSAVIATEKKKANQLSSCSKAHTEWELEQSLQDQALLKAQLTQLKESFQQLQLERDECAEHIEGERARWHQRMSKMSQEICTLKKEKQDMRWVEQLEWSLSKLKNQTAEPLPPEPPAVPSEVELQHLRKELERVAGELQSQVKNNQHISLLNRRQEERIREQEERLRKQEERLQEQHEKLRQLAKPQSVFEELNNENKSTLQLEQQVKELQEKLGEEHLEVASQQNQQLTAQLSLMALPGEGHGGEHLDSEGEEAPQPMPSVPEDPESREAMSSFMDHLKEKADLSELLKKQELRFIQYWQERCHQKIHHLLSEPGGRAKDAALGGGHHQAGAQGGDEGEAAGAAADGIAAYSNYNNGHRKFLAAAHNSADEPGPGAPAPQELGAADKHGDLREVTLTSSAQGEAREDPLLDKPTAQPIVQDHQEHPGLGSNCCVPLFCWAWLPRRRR
inactive: [1] -0.036 | [2] -0.4 | [5] -0.233 | [6] -0.182 | [7] 0.191 | [8] 0.074 | [9] -0.003 | [10] -0.033 | [11] -0.126 | [13] 0.018 | [14] 0.253 | [15] -0.148 | [16] -0.197 | [17] 0.189 | [18] 0.246 | [19] -0.098 | [20] -0.086

FIZ1 (UniProt Q96SL8)
UniProt Q96SL8, sequence (Q96SL8 whole entry, looked up): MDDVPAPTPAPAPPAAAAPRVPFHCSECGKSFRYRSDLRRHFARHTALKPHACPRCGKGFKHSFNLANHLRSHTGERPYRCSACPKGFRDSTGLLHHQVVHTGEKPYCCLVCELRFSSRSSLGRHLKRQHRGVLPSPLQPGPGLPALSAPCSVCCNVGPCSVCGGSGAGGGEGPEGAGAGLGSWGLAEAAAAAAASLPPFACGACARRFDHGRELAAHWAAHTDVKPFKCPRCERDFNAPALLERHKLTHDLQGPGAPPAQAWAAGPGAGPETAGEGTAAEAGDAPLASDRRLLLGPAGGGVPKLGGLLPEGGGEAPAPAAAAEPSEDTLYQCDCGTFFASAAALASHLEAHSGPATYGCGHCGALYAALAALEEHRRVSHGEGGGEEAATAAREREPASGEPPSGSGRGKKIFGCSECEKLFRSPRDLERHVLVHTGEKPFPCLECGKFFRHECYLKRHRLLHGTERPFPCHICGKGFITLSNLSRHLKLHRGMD
inactive: [1] 0.169 | [3] 0.088 | [4] -0.071 | [6] -0.125 | [7] -0.06 | [9] 0.138 | [10] 0.024 | [11] 0.149 | [12] 0 | [13] 0.141 | [16] 0.06 | [17] -0.012 | [18] -0.095 | [19] 0.069 | [20] 0.108

FIBP (UniProt O43427)
UniProt O43427, sequence (O43427 whole entry, looked up): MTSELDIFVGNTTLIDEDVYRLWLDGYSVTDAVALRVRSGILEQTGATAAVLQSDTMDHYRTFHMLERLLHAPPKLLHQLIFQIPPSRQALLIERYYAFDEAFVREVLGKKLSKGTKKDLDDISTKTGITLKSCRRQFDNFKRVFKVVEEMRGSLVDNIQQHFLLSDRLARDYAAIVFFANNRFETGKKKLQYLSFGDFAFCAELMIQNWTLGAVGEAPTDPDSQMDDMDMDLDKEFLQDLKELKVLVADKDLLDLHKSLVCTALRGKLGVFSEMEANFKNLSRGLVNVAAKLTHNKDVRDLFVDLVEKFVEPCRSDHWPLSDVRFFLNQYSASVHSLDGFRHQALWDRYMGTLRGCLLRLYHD
active: [17] 0.395
inactive: [1] 0.164 | [2] -0.093 | [4] -0.023 | [5] -0.026 | [6] -0.023 | [7] -0.043 | [8] -0.012 | [9] -0.072 | [10] -0.229 | [11] -0.074 | [12] -0.05 | [13] -0.01 | [14] 0.07 | [15] 0.002 | [16] -0.046 | [18] -0.085 | [19] 0.039 | [20] 0.004

FCHO1 (UniProt O14526)
inactive: [1] -0.186 | [3] 0.168 | [4] 0.05 | [5] 0.067 | [7] 0.112 | [9] 0.025 | [11] -0.064 | [12] -0.162 | [13] -0.049 | [14] 0.007 | [15] 0.043 | [16] -0.042 | [17] 0.248 | [18] 0.054 | [19] 0.101 | [20] 0.046
active: [2] -0.768

FBXO9 (UniProt Q9UK97)
active: [2] -0.545
inactive: [1] -0.17 | [3] 0.06 | [5] 0.086 | [6] 0.009 | [7] 0.097 | [8] 0.07 | [9] 0.045 | [10] 0.203 | [11] -0.024 | [13] -0.018 | [14] -0.003 | [15] 0.141 | [16] 0.052 | [17] 0.055 | [18] -0.014 | [19] 0.152 | [20] -0.037

GOLGA6B (UniProt A6NDN3)
active: [3] -0.579
inactive: [4] -0.061 | [5] 0.07 | [6] -0.185 | [7] 0.327 | [8] 0.084 | [10] 0.067 | [12] 0.068 | [15] -0.066 | [16] -0.211 | [20] -0.475

GPD1 (UniProt P21695)
inactive: [2] -0.161 | [3] 0 | [4] -0.205 | [5] -0.23 | [6] -0.011 | [7] -0.045 | [8] 0.027 | [9] -0.126 | [10] -0.183 | [11] -0.005 | [12] 0.065 | [13] 0.131 | [14] -0.027 | [15] -0.298 | [16] -0.072 | [18] 0.05 | [20] 0.016

GSE1 (UniProt Q14687)
active: [20] -0.498
inactive: [3] -0.003 | [7] -0.117 | [8] 0.151 | [9] -0.004 | [11] -0.077 | [13] -0.186 | [16] 0.027 | [18] -0.014

GNL3 (UniProt Q9BVP2)
UniProt Q9BVP2, sequence (Q9BVP2 whole entry, looked up): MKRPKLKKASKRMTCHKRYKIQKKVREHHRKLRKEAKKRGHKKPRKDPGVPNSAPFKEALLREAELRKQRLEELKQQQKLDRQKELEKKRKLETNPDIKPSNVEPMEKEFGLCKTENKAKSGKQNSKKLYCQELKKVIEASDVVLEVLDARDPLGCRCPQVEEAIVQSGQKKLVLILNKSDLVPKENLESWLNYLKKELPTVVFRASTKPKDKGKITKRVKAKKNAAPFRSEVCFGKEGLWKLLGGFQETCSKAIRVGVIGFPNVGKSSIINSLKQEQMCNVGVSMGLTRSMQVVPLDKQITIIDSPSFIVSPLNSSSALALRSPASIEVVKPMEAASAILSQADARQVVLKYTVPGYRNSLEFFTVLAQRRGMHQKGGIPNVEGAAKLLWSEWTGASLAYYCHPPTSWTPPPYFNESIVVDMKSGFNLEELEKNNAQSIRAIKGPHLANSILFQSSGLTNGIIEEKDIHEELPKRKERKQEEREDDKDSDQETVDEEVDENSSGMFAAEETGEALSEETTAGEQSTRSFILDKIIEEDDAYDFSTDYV
inactive: [1] 0.018 | [3] -0.197 | [4] -0.06 | [6] 0.118 | [7] 0.002 | [8] 0.046 | [9] -0.103 | [10] 0.081 | [11] -0.124 | [12] 0.03 | [13] 0.145 | [14] 0.304 | [16] 0.005 | [17] -0.052 | [18] 0.044 | [19] -0.065 | [20] 0.015

FMR1 (UniProt Q06787)
inactive: [1] -0.068 | [2] -0.173 | [5] 0.178 | [6] 0.088 | [10] 0.279 | [12] -0.105 | [13] 0.046 | [15] 0.006 | [17] 0.19 | [19] 0.04

HDAC10 (UniProt Q969S8)
inactive: [1] -0.113 | [2] -0.041 | [3] 0.028 | [5] -0.005 | [6] -0.179 | [7] 0.224 | [8] 0.12 | [9] -0.107 | [10] 0.055 | [11] -0.04 | [13] 0.011 | [14] 0.458 | [15] 0.108 | [16] 0.067 | [17] 0.024 | [18] -0.02 | [19] 0.024 | [20] -0.137

GBE1 (UniProt Q04446)
active: [2] -0.61
inactive: [1] 0.042 | [4] 0.168 | [5] 0.016 | [7] 0.058 | [8] -0.128 | [9] 0.071 | [11] -0.252 | [13] -0.084 | [14] 0.055 | [15] -0.027 | [16] -0.195 | [17] -0.132 | [18] 0.076 | [19] 0.062 | [20] -0.034

FUT8 (UniProt Q9BYC5)
inactive: [3] -0.042 | [4] 0.002 | [5] 0.08 | [6] 0.06 | [7] 0.175 | [8] -0.001 | [9] -0.04 | [10] -0.057 | [11] -0.095 | [12] -0.049 | [13] 0.055 | [14] 0.02 | [15] 0.023 | [16] 0.049 | [17] -0.037 | [18] 0.017 | [19] 0.018
active: [1] -0.327 | [20] 0.506
